The entries come from a sample that favours hits as a whole.
L3MBTL1 block = blocks human L3MBTL1; Q9Y468; AlphaScreen L3MBTL1–H3K9me1 peptide binding; Potency, µM (doses to about 57.1 µM), for inactives: at the top dose activity, negative = inhibition, hits mostly inhibitors; actives 0.66% (n = 230,000); also: nearly all actives have a fitted effect of over 60% in size
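AlphaScreen proximity signal between nickel-chelate acceptor and streptavidin donor beads (final 10 ug/mL) reports binding of 50 nM L3MBTL1 to 75 nM biotin-H3 K9me1 peptide; complex incubated with compounds 30 min at room temperature; cefsulodin titration as control.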
APE1 inh-1 = APE1 (human) endonuclease inhibition. recombinant APE1, TAMRA/BHQ-2 abasic DNA cleavage fluorescence. AID 2517. Potency, µM (top dose mostly 65.8 µM), for inactives: top-dose activity change, negative = inhibition, hits mostly inhibitors. actives 0.35% (n = 350,000). P27695;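 also: plate controls were vehicle for no effect and reference inhibitor for full effect; nearly all actives have a fitted effect of over 55% in size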
Target sequence (P27695 whole entry, looked up): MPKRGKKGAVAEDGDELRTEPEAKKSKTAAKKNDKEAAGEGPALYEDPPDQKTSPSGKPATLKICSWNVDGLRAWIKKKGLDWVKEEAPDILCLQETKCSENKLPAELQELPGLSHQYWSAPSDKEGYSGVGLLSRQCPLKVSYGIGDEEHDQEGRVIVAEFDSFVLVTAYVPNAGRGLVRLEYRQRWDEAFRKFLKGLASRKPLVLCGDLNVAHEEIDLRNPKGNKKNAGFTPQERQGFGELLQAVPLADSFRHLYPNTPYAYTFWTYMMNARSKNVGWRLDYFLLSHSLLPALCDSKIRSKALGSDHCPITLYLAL
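Compound pre-exposure to 0.75 nM APE1, 15 min at ambient temperature. Reaction initiated with 50 nM TAMRA/BHQ-2 THF substrate, read immediately in kinetic mode, 525 nm excitation, 598 nm emission.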
RECQ1 inh-1 = RECQ1 (human) helicase inhibition. RECQ1 DNA unwinding, red fluorescence kinetic read. P46063. AID 2549. Potency, µM (titrated, usually from 57.3 µM), for inactives: at the highest dose activity, negative = inhibition, most hits filed as inhibitors. actives 0.54% (n = 240,000);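 also: plate controls were vehicle for no effect and no enzyme for full effect; nearly all actives have a fitted effect of over 30% in size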
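RECQ1T1 50 nM; forked duplex (20 bp + 30-nt ss tails) 200 nM, ATP 2 mM final; pH 8.0, 2 mM MgCl2, 2.5 ug/ml poly(dI-dC); 15 min compound preincubation; discontinuous kinetic read over 2 h at RT.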
KDM4E inh = JMJD2E (human) inhibition; Potency, µM (titrated, usually from 57.1 µM), without a hit: at the highest dose activity change, negative = inhibition, actives largely listed as inhibitors; JMJD2E catalytic domain, FDH-coupled NADH fluorescence (FDH is formaldehyde dehydrogenase); B2RXH2; actives 1.6% (n = 230,000); active = well fitted inhibition curve with a large enough effect, not every such curve was filed as active; inconclusive = small, poorly fitted or top-dose-only effect, or another doubt; inactive = no such curve, though single readings can be large or run the other way;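 also: 0% = wells with enzyme and -100% = buffer wells without enzyme; nearly all actives have a fitted effect of over 50% in size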
Target sequence (B2RXH2 1-337 limits assumed): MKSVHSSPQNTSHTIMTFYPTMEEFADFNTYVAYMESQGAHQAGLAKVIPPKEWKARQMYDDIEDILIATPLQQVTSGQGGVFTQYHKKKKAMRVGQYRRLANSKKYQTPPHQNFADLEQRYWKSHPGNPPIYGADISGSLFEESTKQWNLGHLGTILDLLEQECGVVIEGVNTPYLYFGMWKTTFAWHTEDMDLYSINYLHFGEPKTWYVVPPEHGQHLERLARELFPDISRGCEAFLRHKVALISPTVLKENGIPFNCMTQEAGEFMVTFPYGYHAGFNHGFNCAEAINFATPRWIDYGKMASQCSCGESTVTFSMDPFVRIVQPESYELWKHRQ
BLM inh-1 = blocks DNA unwinding by human BLM helicase. recombinant BLM DNA unwinding, fluorescence dequenching. actives 0.2% (n = 350,000). AID 2528. P54132. Potency, µM (titrated, usually from 56.1 µM), inactives show at the highest dose activity change, negative = inhibition, hits mostly inhibitors;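 also: plate controls were vehicle for no effect and no enzyme for full effect; nearly all actives have a fitted effect of over 35% in size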
GCN5L2 inh = GCN5L2 (KAT2A) acetyltransferase inhibition | Q92830 | GCN5L2 HAT assay, ThioGlo1 CoA-SH fluorescence | Potency, µM (top dose mostly 58.9 µM), for the others: at the highest dose activity change, negative = inhibition, usual class: inhibitors | actives 0.21% (n = 390,000)
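GCN5L2 (20nM final) in 50mM HEPES, 0.1mM EDTA pH 7.5, 0.01% Tween-20 was preincubated 15 min at room temperature with compound, then given ThioGlo1 (50uM), H3(1-25) peptide (75uM) and acetyl-CoA (70uM); CoA-thiol fluorescence (Ex340/Em540) was read at 0 and 20 min.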
APE1 dye cs = counter-screen for APE1 inhibitors: DNA dye displacement | DNA fluorescent dye displacement counterscreen, fluorescence | AID 2564 | shares compounds with APE1 inh-1 | Potency, µM (series often up to 28.5 µM), inactives show at the top dose activity change, negative = inhibition, actives largely listed as inhibitors | actives 7% (n = 480);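 also: loss of thiazole orange fluorescence as the dye is displaced from duplex DNA; 0% = ThO with dsDNA and no compound and -100% = ThO without dsDNA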
Endo IV inh = blocks E. coli endonuclease IV DNA cleavage | shares compounds with APE1 inh-1 | E. coli Endo IV, fluorogenic AP-site DNA cleavage | Potency, µM (top dose mostly 27.1 µM), for the others: at the top dose activity change, negative = inhibition, usual class: inhibitors | actives 4% (n = 560) | AID 2565;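 also: plate controls were uninhibited enzyme wells for no effect and no enzyme buffer wells for full effect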
APE1 inh-2 = APE1 (human) endonuclease inhibition, confirmation; Potency, µM (top dose mostly 57.1 µM), inactives show at the top dose activity change, negative = inhibition, most hits filed as inhibitors; purified APE1, fluorogenic abasic-site DNA cleavage; shares compounds with APE1 inh-1; actives 44% (n = 750); also: nearly all actives have a fitted effect of over 30% in size
APE1 FP inh = APE1 (human) DNA binding inhibition, fluorescence polarization | Potency, µM (series often up to 28.5 µM), for inactives: at the top dose activity, negative = inhibition, usual class: inhibitors | APE1 binding to TAMRA-labelled double-stranded DNA, fluorescence polarization displacement | actives 7% (n = 480) | shares compounds with APE1 inh-1 | AID 2573
BLM inh-2 = confirmation of inhibitors of human Bloom syndrome helicase BLM; Potency, µM, inactives show max response, negative = inhibition, hits mostly inhibitors; BLM DNA unwinding, fluorescence quenching, biochemical; shares compounds with BLM inh-1; actives 40% (n = 220);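 also: strand separation dequenches TAMRA so unwinding raises red fluorescence; series mostly up to about 69 µM; nearly all actives have a fitted effect of over 45% in size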
RECQ1 conf = confirmation of human RECQ1 helicase inhibitors | shares compounds with RECQ1 inh-1 | RECQ1 helicase DNA unwinding, fluorescence | Potency, µM (top dose mostly 229 µM), inactives show at the top dose activity change, negative = inhibition, usual class: inhibitors | actives 28% (n = 610) | AID 2708; also: nearly all actives have a fitted effect of over 45% in size
ADP FP counter = displaces ADP in a fluorescence polarization counter-screen for RECQ1 hits | shares compounds with RECQ1 inh-1 | ADP fluorescence polarization displacement counterscreen | Potency, µM (series often up to 228 µM), for the others: at the highest dose activity change, negative = inhibition, hits mostly inhibitors | actives 27% (n = 530); also: nearly all actives have a fitted effect of over 45% in size
RECQ1 inh-2 = blocks human RECQ1 DNA unwinding; shares compounds with RECQ1 inh-1; recombinant RECQ1 DNA unwinding, red fluorescence; Potency, µM (titrated, usually from 119 µM), inactives show at the top dose activity, negative = inhibition, most hits filed as inhibitors; actives 15% (n = 1,100); AID 504841; also: nearly all actives have a fitted effect of over 50% in size
* = called active by the depositor; i = inactive; ? = inconclusive; / = no result given; [ ] = remark or other dose. Unless noted, calls follow the shape of the dose curve; as a rule, active = well fitted curve in the direction sought with a large enough effect; inconclusive = small, poorly fitted or top-dose-only effect, or another doubt; inactive = no such curve, though single readings can be large; an effect the other way counts as inactive or inconclusive. Unless noted, % is scaled to controls: 0 for no effect and ±100 for the full control effect; potency is read from the fitted curve at half-maximal effect.

SMILES	L3MBTL1 block	APE1 inh-1	RECQ1 inh-1	KDM4E inh	BLM inh-1	GCN5L2 inh	APE1 dye cs	Endo IV inh	APE1 inh-2	APE1 FP inh	RECQ1 conf	ADP FP counter	RECQ1 inh-2	others
C=Cc1c(C)/c2[n-]/c1=C\c1[n-]c(c(CC)c1C)/C=c1\[n-]c3c(c1C)C(=O)C(C(=O)[O-])C=3c1[n-]c(c(C)c1CCC(=O)[O-])\C=2.[Cu].[Na+].[Na+] (centres undefined)	/	/	1.12µM*	7.94µM*	11.2µM*	2.51µM*	/	15.8µM*	2.82µM*	/	2.82µM*	44.7µM*	/
COc1cc2c(ccc3cc(OC)c(OC)c(O)c32)cc1O	/	0.708µM*	11.2µM*	?	25.1µM*	-16.3%	?	?	0.631µM*	?	39.8µM*	50.1µM*	/
O=C(Nc1nc(-c2ccco2)c(-c2ccco2)s1)C1CC(=O)N(c2ccc3c(c2)OCCO3)C1 (centres undefined)	?	2.51µM*	7.94µM*	?	14.1µM*	?	11.2µM*	7.8%	?	-3.1%	28.2µM*	39.8µM*	?
Cn1c(=O)c2c(ncn2CC(=O)N/N=C/c2c[nH]c3ccccc23)n(C)c1=O	-10.6%	8.1%	-5.9%	-0.4%	-3.9%	1.9%	/	/	?	/	/	/	/
CC(=O)O[C@H]1CC2(C)[C@@H](C[C@@H](O)[C@H]3[C@@]4(C)CC[C@@H](O)[C@@H](C)[C@@H]4CC[C@@]32C)C1=C(CCC=C(C)C)C(=O)O (some centres undefined)	/	-6.9%	-4.4%	6.2%	/	-4.3%	/	-8.5%[57.1 µM]	-25.4%	/	/	/	/
O=C(CCCN1C(=O)/C(=C\c2cccs2)SC1=S)Nc1cccc(C(=O)O)c1	/	8.8%	-4.6%	4.0%	-3.0%	-18.7%	/	/	/	/	/	/	/
O=C1CCCC2=C1C(c1ccco1)Nc1ccc3ccccc3c12 (centres undefined)	3.16µM*	14.1µM*	10µM*	?	-28.3%	?	-9.0%	4.1%	3.98µM*	?	25.1µM*	50.1µM*	15.8µM*
O=C(CCCC(=O)c1ccc(F)cc1)c1ccc(F)cc1	/	3.4%	/	/	-3.1%	1.3%	/	/	/	/	/	/	/
O=S(=O)(Nc1nc2ccccc2nc1Nc1ccc(N2CCOCC2)cc1)c1cc(Cl)ccc1Cl	-0.3%	-4.1%	?	1.2%	-9.1%	-4.9%	/	/	/	/	/	/	-12.5%
Cc1c2c(c(O)c3c(O)cccc13)C(=O)O[C@H]2C1C(N(C)C)C(O)=C(C(N)=O)C(=O)[C@H]1O (some centres undefined)	/	2µM*	3.16µM*	/	17.8µM*	3.16µM*	10µM*	-3.6%[57.1 µM]	1.41µM*	2.24µM*	39.8µM*	15.8µM*	?
C=CCNC(=O)C1CC2Cn3c(nc4cc5ccccc5cc43)C2N1C (centres undefined)	/	7.5%	6.3%	-6.0%	4.0%	-1.6%	/	/	/	/	/	/	/
O=C(O)c1ccc(N2C(=O)c3cccc4c(C(=O)O)ccc(c34)C2=O)cc1	3.55µM*	12.6µM*	?	28.2µM*	-8.2%	-14.4%	-4.0%	5.4%	?	-95.2%	/	/	?
O=C(O)CSc1cccc[n+]1[O-]	/	6.4%	-2.5%	-5.4%	-5.5%	/	/	/	/	/	/	/	/
CC(=O)OCCNc1cc(SCc2ccco2)c2nonc2c1[N+](=O)[O-]	-7.0%	12.6µM*	7.08µM*	?	-19.2%	-2.4%	-8.1%	-3.3%	14.1µM*	-6.4%	19.8%[114 µM]	/	-22.9%
O=C1C2=C(S[C@@H]3O[C@H](CO)[C@@H](O)[C@H](O)[C@H]3O2)C(=O)c2ccccc21	/	-6.4%	-4.6%	3.7%	-26.6%	/	/	/	/	/	/	/	/
Nc1ccc2c(c1Cl)C(=O)c1ccc(N)c(Cl)c1C2=O	?	8.91µM*	?	-27.6%	14.1µM*	?	6.31µM*	?	14.1µM*	?	/	/	?
O=C(CCCN1C(=O)/C(=C/c2ccco2)SC1=S)Nc1cccc(C(=O)O)c1	-86.4%	7.94µM*	8.91µM*	?	?	-11.1%	0.5%	106.5%	?	-8.8%	70.8µM*	0.2%[91.9 µM]	/
Cc1ccc(-c2noc(CCC(=O)NCCN3CCc4ccccc4C3)n2)cc1	4.8%	-2.1%	-7.7%	-2.4%	-7.1%	-12.6%	/	/	/	/	/	/	/
O=C(Nc1ccnn1C1CCN(Cc2ccc3nonc3c2)CC1)c1cccc(F)c1	/	33.3%	/	/	-0.9%	-5.7%	/	/	/	/	/	/	/
C=CCn1c(COc2ccc(F)cc2)nnc1SCC(=O)NC(=O)NCc1ccco1	?	?	?	2.8%	-29.0%	-9.5%	/	/	/	/	/	/	?
O=C1SC(SCc2ccccc2)=N/C1=C\c1ccco1	/	?	?	-9.6%	-5.2%	/	?	-10.4%	?	4.8%	/	/	?
COc1ccc(N2Cc3cccc(C(=O)O)c3C2=O)cc1	/	12.6µM*	14.1µM*	?	15.8µM*	?	4.1%	-1.4%	3.98µM*	?	25.1µM*	-32.1%[91.9 µM]	4.47µM*	BLM inh-2=16.2µM*
Cc1ccc(NC(=O)CN2C(=O)N/C(=C/c3ccco3)C2=O)cc1	-88.1%	3.16µM*	3.98µM*	15.8µM*	-19.0%	?	-10.0%	3.2%	?	-13.1%	39.8µM*	50.1µM*	/
